Most compounds without a hit are left out; they make up all but 13% or so of the library.
L major viab: reduces viability of Leishmania major promastigotes; resazurin fluorescence viability; inhibition, % at 10 µM; 9% of 200,000 active; AID 1063; in the data active = inhibition above about 50%;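 also: promastigotes grown with compound for 44 hours at 28 °C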
RAM inhibit: yeast RAM network inhibition; S. cerevisiae dse1pr::URA3 reporter, 5-FOA growth OD615, 2 d; analog-sensitive cbk1-as2 kinase mutant strain; inhibition, % at 50 µM; 1.8% of 190,000 active;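 active = inhibition above a set limit, 3 SD over mean compound inhibition, cut at about 8.4% in these data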;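 also: inhibition rescues growth on 5-FOA so higher OD means more RAM inhibition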
WT yeast gro inh: growth inhibition of WT yeast, mitochondrial fusion screen | 2.1% of 190,000 active | mitochondrial fusion phenotypic screen, WT strain | inhibition, % at 10 µM; in the data active = inhibition above about 58%; tested in S. cerevisiae
CHOP inh: CHOP inhibition in unfolded protein response. 3.8% of 220,000 active. AID 2732. CHO-K1 CHOP-promoter luciferase, tunicamycin-induced, 15-18 h. inhibition, % at 10 µM;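 active = compounds that reduced the stress-induced luciferase reporter signal by more than about 70% of percent inhibition, limit read from the data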
Of the large screens only hits and unclear results are named; the others gave an inactive call.

c1ccc(SCCCCNC2CCCC2)cc1	L major viab 87
O=C(Nc1ccc(N2CCCCC2)cc1)c1ccc(F)cc1F	none (no result: L major viab, RAM inhibit, WT yeast gro inh)
O=C(NC(=O)c1ccc(F)cc1F)Nc1ccc(Cl)cc1	none (no result: L major viab, RAM inhibit, WT yeast gro inh)
O=c1c2ccccc2nc(SCCN2CCOCC2)n1CCc1ccccc1	none
COc1ccc(C(=O)C(C)Oc2cccc(NC(=O)c3cccc([N+](=O)[O-])c3)c2)cc1 (configuration not stated)	none
COc1ccc(C(=O)NC(=S)NNC(=O)c2cnccn2)cc1OC	L major viab 100
CCOc1ccc(-c2nc(C#N)c(NCC3CCCO3)o2)cc1 (configuration not stated)	none
CCOC(=O)c1ccccc1NC(=O)c1cn(-c2ccc(C)c(C)c2)c(=O)c2ccccc12	L major viab 98
O=C(c1cc(-c2ccc(Cl)cc2)n(-c2ccc(Cl)c(Cl)c2)n1)N1CCOCC1	WT yeast gro inh 66
COCCCNC(=O)/C=C/c1cccc(Cl)c1	none
COc1ccc(NC(=O)/C(C#N)=C/c2ccc3c(c2)n(C)c(=O)n3C)cc1	L major viab 57
CC(C)CC(=O)NC(=S)NNC(=O)c1ccc(NC(=O)C2CCCCC2)cc1	CHOP inh 72.0
C(=N\N1CCN(Cc2ccccc2)CC1)/c1ccc(-c2ccccc2)cc1	none
CCCn1c(N)c(N(CCOC)C(=O)/C=C/c2ccc(C(=O)OC)cc2)c(=O)[nH]c1=O	none
C=CCC(C(=O)OC)(C(=O)OC)c1ccc([N+](=O)[O-])cn1	WT yeast gro inh 66.4
CCC(C)Sc1nnc(CNC(=O)C23CC4CC(CC(C4)C2)C3)n1C1CCCCC1 (configuration not stated)	CHOP inh 95
CC(C)Oc1cc(NC(=O)CSCC(=O)Nc2cccc(C(F)(F)F)c2)c(Cl)cc1Cl	CHOP inh 100.0
c1ccc(-c2noc(CN3CCN(C(c4ccccc4)c4ccccc4)CC3)n2)cc1	WT yeast gro inh 74.8
Cc1ccc(OCC(=O)NCCN2CCOCC2)cc1C	none
CC(C)(C)C(=O)NC(=S)NNC(=O)c1ccc(-c2ccccc2)cc1	L major viab 97, WT yeast gro inh 67, CHOP inh 92
O=C(COc1ccc(Br)cc1CNCCCN1CCOCC1)Nc1ccccc1	L major viab 91
CNC(=O)c1ccc(-c2sc3nc(N4CCOCC4)c4c(c3c2N)CCCC4)o1	RAM inhibit 9.3
CC(NC(=O)CN(c1cccc(C(F)(F)F)c1)S(=O)(=O)c1ccc(Cl)c([N+](=O)[O-])c1)c1ccccc1 (configuration not stated)	L major viab 50
COc1ccc(Cn2c3ccc(OC)cc3c3nc4ccccc4nc32)cc1	none
O=C(c1ccc(C(F)(F)F)cc1)C1CCCN(Cc2cccn2-c2ncccn2)C1 (configuration not stated)	L major viab 71
S=C(Nc1ccc(Oc2ccccc2)cc1)NC1CCCCCC1	RAM inhibit 11, WT yeast gro inh 69
Cn1cc(C(=O)c2ccc(Cl)cc2Cl)cc1C(=O)N/N=C(\N)COc1ccccc1	none
O=C(Nc1cccc(S(=O)(=O)N2CCOCC2)c1)c1c2c(nc3ccccc13)CCC2	none
CN(C)c1ccc(/C=N/N2C(=N)N(c3ccccc3)C(=S)C2=Nc2ccccc2)cc1	none (no result: RAM inhibit, WT yeast gro inh, CHOP inh)
COc1ccc(/C=C(/NC(=O)c2ccc(OC)c(OC)c2)C(=O)NCCc2c[nH]c3ccccc23)cc1	none
CCNCCNc1ccc(Cl)cc1[N+](=O)[O-]	L major viab 60 (no result: RAM inhibit, WT yeast gro inh, CHOP inh)
CC(C)(C)C1CCC(OC(=O)C[N+]2(C)CCCCC2)CC1 (configuration not stated)	L major viab 75
COc1ccc(OCc2nc(-c3ccc(F)c(F)c3)cs2)cc1	none (no result: L major viab, RAM inhibit, WT yeast gro inh)
CN(C)CCOC(=O)C12CC3CC(CC(C3)C1)C2	none
Cc1nn(-c2ccc([N+](=O)[O-])cc2)c2c1C(c1cccc(Br)c1)N1C(=N2)C(=O)Nc2ccccc21 (configuration not stated)	L major viab 77, RAM inhibit 10
Cc1cc(C)c(NC(=O)C(C)Sc2nnc(-c3ccco3)n2-c2ccccc2)c(C)c1 (configuration not stated)	none
CCN(CC)S(=O)(=O)c1ccc(/C=C/C(=O)Nc2ccc(F)c(F)c2F)cc1	L major viab 88.6
Cc1cc(NC(=O)NC2CC(=O)N(c3ccc4c(c3)OCCO4)C2)no1 (configuration not stated)	none
CCOC(=O)c1cc2c(=O)n3ccccc3nc2n(C(C)C)c1=NC(=O)c1c(-c2c(F)cccc2Cl)noc1C	L major viab 98.6, RAM inhibit 10.0
O=C(CN1C(=O)c2cccc3cccc1c23)N1CCN(Cc2ccc3c(c2)OCO3)CC1	L major viab 88
CCN(CC)S(=O)(=O)c1ccc(Oc2ccc(S(=O)(=O)N(CC)CC)cc2)cc1	CHOP inh 72
CCOC(=O)C1=C(C)OC(N)=C(C(=O)OCC)C1c1ccncc1 (configuration not stated)	none
COc1ccc(S(=O)(=O)N(C)C)cc1NS(=O)(=O)c1ccc(F)c(F)c1F	none
CCC(C)C(=O)NCCc1ccc(S(N)(=O)=O)cc1 (configuration not stated)	none
Cc1ccc(S(=O)(=O)C2(C(=O)N3CCCCC3C)CC2)cc1 (configuration not stated)	none
O=C(Cc1ccc(Cl)cc1)Nc1cccc(S(=O)(=O)Nc2ccccc2F)c1	L major viab 69
Cc1n[nH]c(C)c1S(=O)(=O)N1CCN(C2CCCCC2)CC1	none
OC(c1ccccc1)C1CN(Cc2ccccc2)CCC1(O)c1ccccc1 (configuration not stated)	L major viab 84.8
CCSc1nnc(NC(=O)c2c(-c3ccccc3Cl)noc2C)s1	none
O=C(c1cnc(N2CCN(c3ccccn3)CC2)c2ccccc12)N1CCN(c2cccc(Cl)c2)CC1	CHOP inh 77.2
CCN1CCN(c2cc(C(C)(C)C)nc3c(-c4ccccc4)c(C)nn23)CC1	L major viab 96, WT yeast gro inh 94
COc1cc(/C=N/NC(=O)COc2c(C)cc([N+](=O)[O-])cc2C)ccc1OC(=O)c1ccccc1	L major viab 99
COc1cccc(/C=N/NC(N)=S)c1OS(=O)(=O)c1ccccc1	none
COC(=O)c1c(C)n(-c2ccc(OC)cc2)c2ccc(O)cc12	CHOP inh 74.1
O=C(CSC(=S)N1CCCCC1)N1N=CCC1c1ccccc1 (configuration not stated)	L major viab 51.1
O=C(NC1CC1)C1=C[C@H](c2csc3ccccc23)C[C@H](OCCCCO)O1	L major viab 85
COc1ccc(S(=O)(=O)N=C2C=C(C)C(=O)C(C)=C2)cc1	none
O=C(COC(=O)c1cc(-c2ccc(F)cc2)nc2ccccc12)NCC1CCCO1 (configuration not stated)	none
CC1(C)CC(=O)C=C(NCc2ccc(Cl)c(Cl)c2)C1	none
S=C(Nc1ccc(Cl)cc1)NC1CC2CCCC(C1)N2C1CCCC1 (configuration not stated)	L major viab 77
O=C1NC(=S)S/C1=C\c1ccc(SCc2ccccc2)o1	RAM inhibit 10, WT yeast gro inh 83
O=C1c2ccccc2NC(c2c(Cl)cccc2Cl)N1Cc1ccccc1 (configuration not stated)	L major viab 56
CC(=O)O[C@H]1CC2(C)[C@@H](C[C@@H](O)[C@H]3[C@@]4(C)CC[C@@H](O)[C@@H](C)[C@@H]4CC[C@@]32C)C1=C(CCC=C(C)C)C(=O)O (some centres not stated)	none (no result: L major viab, RAM inhibit, WT yeast gro inh)
COc1cc(OC)c(C(=O)NNC(=S)NC2CCCCC2)cc1OC	L major viab 50.7

High-throughput results as filed in PubChem.
